The values below come from article PMC5700166.

The target of this assay is T1, GST-Ap-NF-kB RHD (Exaiptasia pallida (Aiptasia), UniProt A0A913YAJ5 2-422).
T1 sequence: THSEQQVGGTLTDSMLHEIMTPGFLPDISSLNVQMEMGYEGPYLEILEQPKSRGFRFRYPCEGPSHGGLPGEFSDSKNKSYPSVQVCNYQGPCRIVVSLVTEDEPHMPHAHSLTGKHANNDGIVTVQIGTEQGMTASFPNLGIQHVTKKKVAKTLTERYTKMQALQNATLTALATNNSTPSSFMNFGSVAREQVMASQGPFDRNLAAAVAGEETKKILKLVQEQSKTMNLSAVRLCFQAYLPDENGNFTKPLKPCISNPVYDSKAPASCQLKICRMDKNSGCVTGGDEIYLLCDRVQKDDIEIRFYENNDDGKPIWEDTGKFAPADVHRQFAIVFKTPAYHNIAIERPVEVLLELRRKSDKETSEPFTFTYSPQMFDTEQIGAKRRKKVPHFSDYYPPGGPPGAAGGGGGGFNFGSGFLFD
Kind of assay: protein-binding microarray (PBM); PBM: ~300 nM protein, 6 mM HEPES pH 7.8, 80 mM KCl, 0.5 mM EDTA, 0.5 mM EGTA, 6% glycerol, 35 ng/ul poly-dIdC, 1% milk, 1 h, room temperature; Ap Aiptasia and Nv Nematostella (sea anemones) / Co Capsaspora / Aq Amphimedon (sponge) / Dm Drosophila / Hu human; RHD is the Rel homology domain; high values mean tight binding. The note with it: dsDNA, one strand shown.
In the case of “CCGATTAACATCAGGGGGGAAAATGATGTTAATCGGGTCTTGATTCGCTTGACGCTGCTG”, the binding signal turned out to be 7.23 z-score.

As to “CCGATTAACATCAAAATCCCCCTTGATGTTAATCGGGTCTTGATTCGCTTGACGCTGCTG”, the binding signal came to 10.1 z-score.

“CCGATTAACATCAGGGGTATTTATGATGTTAATCGGGTCTTGATTCGCTTGACGCTGCTG”: the binding signal is 5.75 z-score.

Sequence “CCGATTAACATCAGGGAGTTTTATGATGTTAATCGGGTCTTGATTCGCTTGACGCTGCTG” returned a binding signal of 5.33 z-score.

For “CCGATTAACATCAAGGGGGTTTCTGATGTTAATCGGGTCTTGATTCGCTTGACGCTGCTG”, the binding signal stood at 9.41 z-score.

“CCGATTAACATCAAAACTCCCCGTGATGTTAATCGGGTCTTGATTCGCTTGACGCTGCTG”: the binding signal was 7.7 z-score.

On to “CCGATTAACATCAATTTTCCCCATGATGTTAATCGGGTCTTGATTCGCTTGACGCTGCTG”, for which the binding signal was 6.24 z-score.

In the case of “CCGATTAACATCAAAAAATCCCATGATGTTAATCGGGTCTTGATTCGCTTGACGCTGCTG”, the binding signal was determined as 4.84 z-score.

“CCGATTAACATCAGGGGAAAGAATGATGTTAATCGGGTCTTGATTCGCTTGACGCTGCTG”: the binding signal is 4.95 z-score.

In turn, “CCGATTAACATCAATTTTCCCACTGATGTTAATCGGGTCTTGATTCGCTTGACGCTGCTG” had a binding signal of 2.82 z-score.

For “CCGATTAACATCAAATTTCCCATTGATGTTAATCGGGTCTTGATTCGCTTGACGCTGCTG”, the binding signal was 2.36 z-score.

Consider “CCGATTAACATCAACAAAATCCCTGATGTTAATCGGGTCTTGATTCGCTTGACGCTGCTG”, for which the binding signal came to 3.4 z-score.

Take “CCGATTAACATCAGGGGAAAACATGATGTTAATCGGGTCTTGATTCGCTTGACGCTGCTG”: the binding signal was 6.62 z-score.

In turn, “CCGATTAACATCAGGCCTTTCCCTGATGTTAATCGGGTCTTGATTCGCTTGACGCTGCTG” returned a binding signal of 2.77 z-score.

Sequence “CCGATTAACATCAGGGAGTACCCTGATGTTAATCGGGTCTTGATTCGCTTGACGCTGCTG” gave a binding signal of 5.7 z-score.

The sequence “CCGATTAACATCAGGACGTCCCCTGATGTTAATCGGGTCTTGATTCGCTTGACGCTGCTG” had a binding signal of 7.08 z-score.

For the sequence “CCGATTAACATCACAAAAAACCCTGATGTTAATCGGGTCTTGATTCGCTTGACGCTGCTG”, the binding signal was 3.76 z-score.

“CCGATTAACATCAGATAATCCCCTGATGTTAATCGGGTCTTGATTCGCTTGACGCTGCTG” showed a binding signal of 8.1 z-score.

With “CCGATTAACATCAGGGAAAGACCTGATGTTAATCGGGTCTTGATTCGCTTGACGCTGCTG”, the binding signal came out at 3.24 z-score.

“CCGATTAACATCAGGGGAAAAGATGATGTTAATCGGGTCTTGATTCGCTTGACGCTGCTG” returned a binding signal of 5.46 z-score.

As to “CCGATTAACATCAGCAATCCCCCTGATGTTAATCGGGTCTTGATTCGCTTGACGCTGCTG”, the binding signal turned out to be 7.85 z-score.

As for “CCGATTAACATCAAGGGGGAATCTGATGTTAATCGGGTCTTGATTCGCTTGACGCTGCTG”, the binding signal came to 8.47 z-score.

“CCGATTAACATCAATAAAACCCCTGATGTTAATCGGGTCTTGATTCGCTTGACGCTGCTG”: the binding signal stood at 5.73 z-score.

The sequence “CCGATTAACATCACAAAATTCCCTGATGTTAATCGGGTCTTGATTCGCTTGACGCTGCTG” returned a binding signal of 5.93 z-score.

Turning to “CCGATTAACATCAAGAGATTCCCTGATGTTAATCGGGTCTTGATTCGCTTGACGCTGCTG”, the binding signal was determined as 3.17 z-score.

For the sequence “CCGATTAACATCAAGGGGAATTCTGATGTTAATCGGGTCTTGATTCGCTTGACGCTGCTG”, the binding signal was 10.3 z-score.
